Source: PubChem BioAssay AID504766 (The Scripps Research Institute Molecular Screening Center, 2011)
Among all 340,000 compounds or so, about 3,400 (1%) were called active. Many of the other results were omitted from the sample, so actives are more common in it than they were. Values without a mark were called inactive.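 The calls were made as follows: active = inhibition above the mean over all tested compounds plus 3 SD (cut at about 4.2% in these data); inactive = the rest.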

Each compound was assayed against Nuclear receptor subfamily 0 group B member 1 (Homo sapiens) (UniProt P51843) (assay: relief of DAX1 transcriptional repression – cell-based, HEK293, Gal4-DAX1, luciferase luminescence, primary screen (AID 504766;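 also: 0% = DAX1-transfected cells with DMSO and 100% = empty-vector control cells with DMSO; inhibition shows as a rise in luminescence from relieved DAX1 repression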)). Conditions: HEK293 Gal4-DAX1 luciferase reporter, at 6.75 µM, hits give high values.
Nuclear receptor subfamily 0 group B member 1 (Homo sapiens), sequence (P51843 207-470 limits assumed): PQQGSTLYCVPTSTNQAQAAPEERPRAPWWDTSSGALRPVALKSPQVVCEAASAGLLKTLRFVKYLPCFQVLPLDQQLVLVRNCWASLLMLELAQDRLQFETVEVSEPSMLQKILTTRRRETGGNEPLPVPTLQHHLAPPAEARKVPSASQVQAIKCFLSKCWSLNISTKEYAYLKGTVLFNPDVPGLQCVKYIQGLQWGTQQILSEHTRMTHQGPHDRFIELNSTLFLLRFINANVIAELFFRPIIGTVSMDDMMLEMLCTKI

| SMILES | inhibition |
| --- | --- |
| COc1ccc(CN2C(=O)C(CC(=O)NC3CCCCC3)CC(C(=O)N3CCOCC3)=C2C)cc1 (stereo not given) | 0.35% |
| COc1ccc(N2C(=O)c3ccccc3NC2c2ccc(OC)c(CN3CCOCC3)c2)cc1 (stereo not given) | 3.5% |
| Cc1cc(N=Nc2ccc3ccccc3c2)ccc1O | 4.42% (active) |
| CCn1c(=O)c(=O)n(CC)c2cc(S(=O)(=O)N3CCc4ccccc43)ccc21 | -1.26% |
| O=[N+]([O-])c1cc(Cl)cc(/C=N/NC(=S)Nc2cc(S(=O)(=O)N3CCOCC3)ccc2Cl)c1O | 4.75% (active) |
| CCOC(=O)c1cnn2c(SC)ncnc12 | 0.53% |
| CC1(C)CN(Cc2cccnc2)C(=O)[C@H]1CC(=O)Nc1ccc(Br)cc1 | -0.18% |
| CCSc1nc2sc3c(c2c(=O)n1-c1ccc(C)cc1)CCN(C)C3 | 0.31% |
| O=C(CSC(=S)N1CCCCC1)c1c(F)cccc1F | 8.18% (active) |
| CC(=O)c1sc(N/N=C/c2ccc(C(C)C)cc2)nc1C | 0.37% |
| CCN1C(=O)[C@H]2[C@@H](c3ccccc3)N[C@]3(CCCN(Cc4ccc(C)cc4)C3=O)[C@H]2C1=O | 0.28% |
| CCOc1cc(/C=N/NC(=O)c2ccncc2)cc(Br)c1O | -0.05% |
| C[C@@H]1Cn2cnc(C(=O)Nc3ccc(CNC(=O)OC(C)(C)C)cc3)c2C(=O)N1 | -0.54% |
| O=C(O)CCn1c(Cc2ccccc2)nc2ccccc21 | 0.63% |
| CCOc1cc(/C=N/NC(=O)c2c(C)nc3ccc(Cl)cn23)ccc1O | 0.71% |
| CC(C)CC1C(=O)N(Cc2cn(Cc3ccco3)nn2)CCS(=O)(=O)N1Cc1ccc(-c2ccc(Cl)c(Cl)c2)cc1 (stereo not given) | -1.34% |
| Nc1cccc(OCCCCCOc2cccc(N)c2)c1 | -0.21% |
| CNC(=O)C[C@H]1C(=O)N(Cc2ccccc2)C[C@@H]1CSC | 0.53% |
| Cc1ccc([C@H]2C[C@H](O)[C@@H](n3cc(COC(=O)c4ccccc4)nn3)CN2CC2CCCCC2)cc1 | 2.07% |
| O=C1NC(Cc2ccccc2)c2nc3ccc(Br)cc3c(=O)n2-c2cc3ccccc3cc21 (stereo not given) | 0.19% |

| SMILES | inhibition |
| --- | --- |
| Cc1ccc(S(=O)(=O)N2CCCCC2)cc1NC(=O)CCNC(=O)c1ccccc1Cl | 0.48% |
| CC(=O)c1ccccc1NC(=O)COC(=O)C1COc2ccccc2O1 (stereo not given) | 0.71% |
| C=CCOc1ccccc1/C=N/NC(=O)Cc1ccccc1 | 0.28% |
| COCOCCn1cc(CN2CCS(=O)(=O)N(Cc3ccc(-c4cccc(N(C)C)c4)cc3)C(CC(C)C)C2=O)nn1 (stereo not given) | 2.25% |
| CCCN(C(=O)CSc1nnnn1C)c1c(N)n(Cc2ccccc2)c(=O)[nH]c1=O | 5.42% (active) |
| CCCn1c(N)c(C(=O)CSc2nnc(Cc3cccs3)n2C2CC2)c(=O)[nH]c1=O | 0.35% |
| CSc1nnnn1-c1c(C)cc(C)cc1C | 5.68% (active) |
| COC(=O)c1sccc1NC(=O)c1csc2c1CCCC2 | 4.39% (active) |
| CCCSc1nc(NCc2ccco2)c2c3c(sc2n1)COC(C)(CC)C3 (stereo not given) | 1.15% |
| COc1ccc(-c2ccc3[nH]c4c(c3c2)CCN2C[C@H]3[C@H](C)ON(C)[C@H]3C[C@@H]42)cc1 | -1.11% |
| Cc1cc2ccccc2n1CCNC(=O)COc1ccc2ccccc2c1 | -0.5% |
| N#CCCN1CCN(S(=O)(=O)c2ccc(S(=O)(=O)NC3CCCCC3)cc2)CC1 | 4.67% (active) |
| O=Cc1cn(CCOc2ccc(F)cc2)c2ccccc12 | -0.3% |
| CNS(=O)(=O)c1ccc(NC(=O)C2CC(=O)N(c3ccc(Cl)cc3)C2)cc1 (stereo not given) | 4.35% (active) |
| Cc1ccc(S(=O)(=O)NN=C2CC(C)(C)CC(=O)C2(C)C)cc1 | 1.47% |
| C[C@@H]1CN([C@H](C)CO)C(=O)CCCn2nncc2CO[C@@H]1CN(C)S(=O)(=O)c1cccc(C#N)c1 | 2.66% |
| CCc1ccc(NC(=O)CN2C(=O)CSC2=O)cc1 | 1.29% |
| C[C@@H]1CN([C@@H](C)CO)S(=O)(=O)c2ccc(-c3ccc(C(=O)N(C)C)cc3)cc2O[C@@H]1CN(C)Cc1ccccc1C(=O)O | 3.37% |
| O=C1[C@H]2[C@@H](c3ccc(C(F)(F)F)cc3)N[C@]3(CCCN(Cc4ccc(Cl)cc4)C3=O)[C@H]2C(=O)N1Cc1ccccc1 | -0.84% |
| COc1ccc(C2Nc3ccccc3C(=O)N2c2ccc(F)cc2)cc1Cn1nnc2ccccc21 (stereo not given) | -0.72% |

| SMILES | inhibition |
| --- | --- |
| CCOC(=O)C1CCN(C(=O)c2ccc3c(=O)n4nc(Nc5ccccc5CC)sc4nc3c2)CC1 | -2.28% |
| C[C@H](CO)N1C[C@H](C)[C@@H](CN(C)Cc2ccc3c(c2)OCO3)OCc2cnnn2CCCC1=O | 0.31% |
| CCN(CC)C(=O)C1=C(C)N(Cc2ccc(F)cc2)C(=O)C(CC(=O)NCc2cccc3ccccc23)C1 (stereo not given) | -0.64% |
| CC(C)(CNC(=O)c1cc(=O)[nH]c2ccccc12)N1CCOCC1 | -0.11% |
| O=C(c1ccc(CS(=O)Cc2ccccc2Cl)o1)N1CCN(c2ccccc2)CC1 (stereo not given) | 0.5% |
| O=C(CSc1ncn[nH]1)Nc1nc2c(F)c(F)c(F)cc2s1 | 0.83% |
| CCN(CC)C(=O)Oc1ccc(Br)cc1C(=O)Nc1ccc(F)c(Cl)c1 | 4.68% (active) |
| COc1ccc(NC(=O)CN2C(=O)CSc3ccc(S(=O)(=O)N4CCC(C)CC4)cc32)cc1 | -0.82% |
| Cc1ccc(NC(=O)N2CCC(O)(c3cccnc3)CC2)cc1 | 4.28% (active) |
| O=C(c1ncn2c1c(=O)[nH]c1ccccc12)N1CCc2ccccc2C1 | -0.1% |
| CCCCCCN1C[C@H](O)[C@@H](n2cc(C3CC3)nn2)C[C@@H]1c1ccc(Cl)cc1 | -0.34% |
| COc1ccc(OC)c(-n2c(-c3ccn[nH]3)n[nH]c2=S)c1 | 4.83% (active) |
| CCCNC(=O)C1CC(=O)N(c2ccc(OCc3ccccc3)cc2)C1 (stereo not given) | 2.8% |
| CC(C)CC1C(=O)N(Cc2cn(CC3CCCCC3)nn2)CCS(=O)(=O)N1Cc1ccc(-c2ccc(Cl)cc2)cc1 (stereo not given) | 0.42% |
| Cn1nnc(NC(=S)NC(=O)c2ccccc2)n1 | 0.45% |
| O=C(Nc1ccccc1F)c1ccc2c(c1)OCO2 | 4.59% (active) |
| COc1ccc(CCNC(=O)CSc2nnc3ccc(-c4ccncc4)nn23)cc1 | 2.31% |
| Cc1ccc(S(=O)(=O)N2CCN(C(=O)CCC(=O)NC3CCCc4ccccc43)CC2)cc1 (stereo not given) | 4.27% (active) |
| CN(C)S(=O)(=O)c1cccc(NC(=O)COc2ccc3ccccc3c2)c1 | -1.43% |
| Cc1ccc(N2CC(C(=O)Nc3ccc(S(=O)(=O)N4CCCC4)cc3)CC2=O)cc1C (stereo not given) | -0.34% |
